The supplement of paper PMC7695840
Counter-ions that a name gives are not always drawn.

Key:
[1] = test system: Staphylococcus aureus MW2 delta-mecA (mecA-); experiment: normalized GFP fluorescence (growth of mecA- strain) (fraction of control range); higher = more growth of mecA- strain; settings: compound concentration: 150 uM; cefoxitin: subinhibitory; fluorescent label: GFP
Summary of the method: (§1)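 Two pre-induced S. aureus MW2 strains, one with the gene labeled by DsRed and one lacking it labeled by GFP, were mixed 1:1 in LB with a subinhibitory antibiotic dose set daily. The mix went at 5 µL/well onto 150 μM compound (1.5% DMSO) in 1536-well plates, single replicate, and grew unshaken 20 h at 37 °C, 90% humidity. DsRed (540/590) and GFP (485/520) values were scaled per plate between single-strain control medians, and plates with high untreated ratios or rows with DsRed/GFP >10 were left out.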

[2] = test system: Staphylococcus aureus MW2 (mecA+); experiment: normalized DsRed fluorescence (growth of mecA+ strain) (fraction of control range); higher = more growth of mecA+ strain; settings: compound concentration: 150 uM; cefoxitin: subinhibitory; fluorescent label: DsRed
Summary of the method: as §1

| SMILES | normalized GFP fluorescence [1] | normalized DsRed fluorescence [2] |
| --- | --- | --- |
| Clc1ccc2c(c1)C(N1CCNCC1)=Nc1ccccc1O2 | 0.114 | 1.74 |
| Cc1ncc([N+](=O)[O-])n1CCO | 0.562 | 0.581 |
| CN(C/C=C/C#CC(C)(C)C)Cc1cccc2ccccc12 [Terbinafine hydrochloride (Lamisil)] | 0.111 | 0.483 |
| CCN(CC)C(=O)C1(c2ccccc2)CC1CN (stereo not given) | 0.155 | 0.617 |
| c1ccc([C@H]2CN3CCSC3=N2)cc1 | 0.522 | 0.535 |
| CCN1CCC[C@H]1CNC(=O)c1cc(S(N)(=O)=O)ccc1OC [Levosulpiride (Levogastrol)] | 0.447 | 0.695 |
| NC(=O)c1ncn([C@@H]2O[C@H](CO)[C@@H](O)[C@H]2O)c1N [Acadesine] | 0.499 | 0.776 |
| CCOc1ccc(NC(C)=O)cc1 | 0.419 | 0.668 |
| CCC(NC(C)C)C(O)c1ccc(O)c(O)c1 (stereo not given) | 0.38 | 0.581 |
| CCN[C@H]1CN(CCCOC)S(=O)(=O)c2sc(S(N)(=O)=O)cc21 | 0.268 | 0.875 |
| C[C@]12CC[C@@H]3c4ccc(O)cc4CC[C@H]3[C@@H]1C[C@@H](O)[C@@H]2O | 0.63 | 0.459 |
| COc1ccc(O)cc1 | 0.353 | 0.504 |
| Nc1ncn([C@H]2C[C@H](O)[C@@H](CO)O2)c(=O)n1 [Decitabine] | 0.242 | 0.802 |
| CC#CCn1c(N2CCC[C@@H](N)C2)nc2c1c(=O)n(Cc1nc(C)c3ccccc3n1)c(=O)n2C | 0.315 | 0.667 |
| O=C(O)C1(C(=O)O)CCC1.[NH2-].[NH2-].[Pt+2] | 0.26 | 0.886 |
| CN(C)CCCN1c2ccccc2Sc2ccc(Cl)cc21 | -0.00289 | 1.26 |
| CC(C)[C@H]1CC[C@H](C(=O)N[C@H](Cc2ccccc2)C(=O)O)CC1 | 3.92e-05 | 0.513 |
| Cc1onc(-c2ccccc2)c1-c1ccc(S(N)(=O)=O)cc1 [Valdecoxib] | 0.291 | 0.573 |
| COc1cc2nc(N(C)CCCNC(=O)C3CCCO3)nc(N)c2cc1OC (stereo not given) | 0.343 | 0.686 |
| NS(=O)(=O)c1cc(C(=O)O)c(NCc2ccco2)cc1Cl | 0.306 | 0.841 |
| COc1ccc(CC(C)NCC(O)c2ccc(O)c(NC=O)c2)cc1 (stereo not given) [Formoterol hemifumarate] | 0.777 | 0.699 |
| N#Cc1ccc2[nH]cc(CCCCN3CCN(c4ccc5oc(C(N)=O)cc5c4)CC3)c2c1 | 0.0415 | 0.987 |
| Cc1cc2c(s1)Nc1ccccc1N=C2N1CCN(C)CC1 | 0.695 | 0.803 |
| Cc1nnc(C(C)C)n1C1C[C@H]2CC[C@@H](C1)N2CC[C@H](NC(=O)C1CCC(F)(F)CC1)c1ccccc1 (stereo in doubt) [Maraviroc] | 0.747 | 0.67 |
| CN1CCC[C@@H]1Cc1c[nH]c2ccc(CCS(=O)(=O)c3ccccc3)cc12 | 0.194 | 0.948 |

| SMILES | normalized GFP fluorescence [1] | normalized DsRed fluorescence [2] |
| --- | --- | --- |
| O=C(O)CCCC[C@@H]1SC[C@@H]2NC(=O)N[C@@H]21 | 0.414 | 0.604 |
| O=C(c1ccccc1)c1ccc2n1CCC2C(=O)O (stereo not given) | 0.247 | 0.711 |
| C[C@]12CC[C@@H]3c4ccc(O)cc4CC[C@H]3[C@@H]1CCC2=O [Estrone] | 0.136 | 1.11 |
| CC(=O)O[C@]1(C(C)=O)CC[C@H]2[C@@H]3C[C@H](C)C4=CC(=O)CC[C@]4(C)[C@H]3CC[C@@]21C | 0.145 | 0.759 |
| CC(=O)[C@@]1(O)CC[C@H]2[C@@H]3CCC4=CC(=O)CCC4=C3[C@@H](c3ccc(N(C)C)cc3)C[C@@]21C [Ulipristal] | 0.57 | 0.967 |
| Nc1c(Br)cc(Br)cc1CN[C@H]1CC[C@H](O)CC1 [Ambroxol HCl] | 0.21 | 0.849 |
| CN(C)C/C=C/C(=O)Nc1cc2c(Nc3ccc(F)c(Cl)c3)ncnc2cc1O[C@H]1CCOC1 [Afatinib (BIBW2992)] | -0.00507 | 1.68 |
| CC[C@]12C=CCN3CC[C@@]4(c5cc([C@@]6(C(=O)OC)C[C@@H]7C[C@@H](C(C)(F)F)CN(Cc8c6[nH]c6ccccc86)C7)c(OC)cc5N(C)[C@H]4[C@@](O)(C(=O)OC)[C@@H]1OC(C)=O)[C@@H]32 [Vinflunine Tartrate] | 0.315 | 0.556 |
| CC(C)(C#N)c1cc(Cn2cncn2)cc(C(C)(C)C#N)c1 | 0.351 | 0.796 |
| OCC(S)CS (stereo not given) | 0.185 | 0.549 |
| CC(C)[N+](C)(CCOC(=O)C1c2ccccc2Oc2ccccc21)C(C)C | 0.295 | 0.691 |
| O=C(c1ccc(F)cc1)C1CCN(CCn2c(=O)[nH]c3ccccc3c2=O)CC1 | 0.217 | 0.83 |
| CCCSc1ccc2[nH]c(NC(=O)OC)nc2c1 | 0.251 | 0.742 |
| O.O.O.O.O.O.O.O.O.O.O.O.O.O.O.O.O.O.O.O.O=S(=O)([O][Al])OC[C@H]1O[C@@](COS(=O)(=O)[O][Al])(O[C@H]2O[C@H](COS(=O)(=O)[O][Al])[C@@H](OS(=O)(=O)[O][Al])[C@H](OS(=O)(=O)[O][Al])[C@H]2OS(=O)(=O)[O][Al])[C@@H](OS(=O)(=O)[O][Al])[C@@H]1OS(=O)(=O)[O][Al].[Al] | 0.405 | 0.842 |
| CC(=O)OCC(=O)[C@@]1(O)CC[C@H]2[C@@H]3CCC4=CC(=O)CC[C@]4(C)[C@H]3[C@@H](O)C[C@@]21C | 0.58 | 0.595 |
| NC(=O)c1ncn([C@@H]2O[C@H](CO)[C@@H](O)[C@H]2O)c1N [AICAR (Acadesine)] | 0.547 | 0.71 |
| CC(O)(CC(=O)O)CC(=O)O | 0.226 | 0.945 |
| CNCc1ccc(-c2[nH]c3cc(F)cc4c3c2CCNC4=O)cc1 | 0.424 | 0.641 |
| CC(C)(CO)[C@@H](O)C(=O)NCCCO | 0.406 | 0.653 |
| CO[C@H]1C[C@@H]2CC[C@@H](C)[C@@](O)(O2)C(=O)C(=O)N2CCCC[C@H]2C(=O)O[C@H]([C@H](C)C[C@@H]2CC[C@@H](OCCO)[C@H](OC)C2)CC(=O)[C@H](C)/C=C(\C)[C@@H](O)[C@@H](OC)C(=O)[C@H](C)C[C@H](C)/C=C/C=C/C=C/1C [Everolimus (RAD001)] | -0.00462 | 1.72 |
| CN1C(C(=O)Nc2ccccn2)=C(O)c2sc(Cl)cc2S1(=O)=O | 0.116 | 0.318 |
| Cc1ccc(Nc2nccc(N(C)c3ccc4c(C)n(C)nc4c3)n2)cc1S(N)(=O)=O [Pazopanib] | 0.64 | 0.586 |
| Cc1ncc(CO)c(CO)c1O | 0.208 | 0.816 |
| COC(=O)[C@H]1[C@H]2C[C@@H]3c4[nH]c5cc(OC)ccc5c4CCN3C[C@H]2C[C@@H](OC(=O)c2cc(OC)c(OC)c(OC)c2)[C@@H]1OC | 0.0258 | 1.04 |
| CC(=O)c1ccc(S(=O)(=O)NC(=O)NC2CCCCC2)cc1 | 0.35 | 0.729 |

| SMILES | normalized GFP fluorescence [1] | normalized DsRed fluorescence [2] |
| --- | --- | --- |
| NC(=O)N/N=C/c1ccc([N+](=O)[O-])o1 [Nitrofurazone (Nitrofural)] | 0.0137 | 0.0574 |
| CCN(CC)C(=O)c1cccc(C)c1 | 0.46 | 1.18 |
| Nc1ccc(C(=O)NCC(=O)O)cc1 | 0.297 | 0.671 |
| CC(=O)Oc1cccc(O)c1 | 0.353 | 0.584 |
| NC(=O)[C@@H]1CCCN1C(=O)[C@H](Cc1c[nH]cn1)NC(=O)[C@@H]1CCC(=O)N1 | 0.621 | 0.766 |
| CCN(CC)CCCC(C)Nc1ccnc2cc(Cl)ccc12 (stereo not given) | 0.506 | 0.443 |
| COc1cc(CNC(=O)CCCC/C=C/C(C)C)ccc1O | 0.0346 | 0.539 |
| Cc1c(C(=O)NN2CCCCC2)nn(-c2ccc(Cl)cc2Cl)c1-c1ccc(Cl)cc1 | 0.177 | 0.769 |
| CCCN[C@H]1CCc2nc(N)sc2C1 [Pramipexole dihydrochloride monohydrate] | 0.713 | 0.597 |
| CC(O)C(=O)O.N (stereo not given) | 0.217 | 0.837 |
| CN1[C@@H]2CC[C@H]1C[C@@H](OC(=O)c1c[nH]c3ccccc13)C2 [Tropisetron] | 0.528 | 0.582 |
| Nc1ccc(C(=O)O)cc1 | 0.617 | 0.958 |
| O=C1CCc2cc(OCCCCc3nnnn3C3CCCCC3)ccc2N1 | 0.533 | 0.561 |
| COc1ccccc1OCCNCC(O)COc1cccc2[nH]c3ccccc3c12 (stereo not given) | 0.0386 | 1.17 |
| COc1cc(Nc2c(C#N)cnc3cc(OCCCN4CCN(C)CC4)c(OC)cc23)c(Cl)cc1Cl [Bosutinib (SKI-606)] | -0.0247 | 0.727 |
| COc1ccc2c(c1)C(=O)N(CCc1ccc(S(=O)(=O)NC(=O)NC3CCCCC3)cc1)C(=O)C2(C)C [Gliquidone] | 0.017 | 0.134 |
| CCN1CCCC1CNC(=O)c1cc(S(=O)(=O)CC)c(N)cc1OC (stereo not given) [Amisulpride] | 0.514 | 0.816 |
| C#C[C@]1(OC(C)=O)CC[C@H]2[C@@H]3CCC4=CC(=NO)CC[C@@H]4[C@H]3CC[C@@]21CC (mixture of isomers) | 0.0291 | 0.642 |
| CCN(CC)CC#CCOC(=O)C(O)(c1ccccc1)C1CCCCC1 (stereo not given) | 0.0426 | 0.796 |
| NC[C@@H]1O[C@H](O[C@H]2[C@@H](O)[C@H](O[C@@H]3[C@@H](O)[C@H](N)C[C@H](N)[C@H]3O[C@H]3O[C@H](CO)[C@@H](O)[C@H](O)[C@H]3N)O[C@@H]2CO)[C@H](N)[C@@H](O)[C@@H]1O | 0.422 | 0.794 |
| Cc1ccc(/C(=C\CN2CCCC2)c2ccccn2)cc1 | 0.244 | 0.576 |
| NC(=O)c1ccccc1O | 0.52 | 0.666 |
| COc1c2occc2cc2ccc(=O)oc12 | 0.476 | 0.402 |
| CC(=O)O[C@@]12CO[C@@H]1C[C@H](O)[C@@]1(C)C(=O)[C@H](O)C3=C(C)[C@@H](OC(=O)[C@H](O)[C@@H](NC(=O)OC(C)(C)C)c4ccccc4)C[C@@](O)([C@@H](OC(=O)c4ccccc4)[C@H]21)C3(C)C [Docetaxel (Taxotere)] | 0.11 | 0.768 |
| O=C(NCCO[N+](=O)[O-])c1cccnc1 [Nicorandil (Ikorel)] | 0.624 | 0.986 |
